Our source for the IC50 values is PubChem BioAssay AID720651 (The Scripps Research Institute Molecular Screening Center, 2013).

The assay can be described thus: binds r(CAG) RNA repeats in late stage dose response, late-stage follow-up, biochemical, fluorescence, dose response, powder samples (AID 720651). The following applies: r(CAG) RNA TO-PRO-1 dye displacement.

Some of the results follow. The source made the active and inactive calls. No rule for the calls is given here.

Usually IC50 stands for the concentration at which inhibition is half-maximal. Consider `O=C1CC(=O)N(Cc2ccccc2)C(=O)N1CCCCCCN1C(=O)CC(=O)N(Cc2ccccc2)C1=O`, for which the concentration for half-maximal inhibition (IC50) is 1440 nM (active).
